Bioassay records (PubChem BioAssay)
IL1B secr inh: inhibitors of inflammasome signaling (IL-1 beta secretion); THP-1 LPS/ATP IL-1B secretion, AlphaLISA, 16 h; stronger effect = lower value; activity change, % at 57.5 µM; 360,000 tested, 4.7% active; AID 743279; in the data active means activity change below about -50%; inconclusive means mostly about -30% to -49%; further: on the % scale 0 is the no-effect control and ±100 the full control effect
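Secreted IL-1B measured by AlphaLISA bead assay after 16 h compound exposure of THP-1 cells; compounds (final up to 57.5 uM) added 1 h before LPS (250 ng/mL) and ATP (1.25 mM) stimulation; lower signal means less secretion.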
MCF10A rerep: DNA re-replication induction in MCF 10a cells; Potency, µM (top dose mostly 46.1 µM), inactives show top-dose activity, positive = re-replication, most hits filed as activators; 350,000 tested, 2.9% active; MCF 10A DNA re-replication, Hoechst nuclear intensity, 48 h; further: potency means the concentration at half of the fitted maximal effect; % of control where 0% means no effect; nearly all actives have a fitted effect of over 50% in size
TDP1 cell noCPT: qHTS for Inhibitors of human tyrosyl-DNA phosphodiesterase 1 (TDP1): qHTS in cells in absence of CPT; DT40 Tdp1-/- hTDP1 cells, no CPT, ATP luminescence, 48 h; Potency, µM (doses to about 46.2 µM), for inactives: top-dose activity change, negative = growth inhibition, usual class: inhibitors; 420,000 tested, 15% active; further: potency means the concentration at half of the fitted maximal effect; on the % scale 0 is the no-effect control and ±100 the full control effect; nearly all actives have a fitted effect of over 55% in size
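Seeded 400 DT40-hTDP1 cells/well (vehicle DMSO, no 20 nM CPT); pinned compounds; ≥48 hr at 37 °C; CellTiter-Glo luminescence as viability measure.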
DT40 TDP1 CPT: DT40-hTDP1 cell growth loss with CPT; chicken DT40 Tdp1-/-;hTDP1 cells + 20 nM CPT, ATP luminescence, 48 h; Potency, µM (titrated, usually from 46.2 µM), inactives show at the top dose activity change, negative = growth inhibition, hits mostly inhibitors; 420,000 tested, 12% active; further: potency means the concentration at half of the fitted maximal effect; on the % scale 0 is the no-effect control and ±100 the full control effect; nearly all actives have a fitted effect of over 55% in size
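Chicken DT40 Tdp1-/- cells complemented with human TDP1, 400 cells/well, exposed to compounds plus 20 nM camptothecin for at least 48 h at 37 C; viability read as ATP content by CellTiter-Glo luminescence.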
Chronic BCR inh: chronic active BCR signaling inhibition; ABC-DLBCL IkBa-CBG/CBR reporter, luminescence ratio, 4 h; 340,000 tested, 0.05% active; Potency, µM (highest dose often 46.1 µM), inactives show top-dose activity change, negative = inhibition, hits mostly inhibitors; active means well fitted inhibition curve with a large enough effect in the signal ratio, with a control signal flat, not every such curve was filed as active; inconclusive means small, poorly fitted or top-dose-only effect, or effect the other way, or a change in a side signal; the % refers to the signal ratio;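 further: potency means the concentration at half of the fitted maximal effect; plate controls were basal doxycycline-induced cells for no effect and cells given 10 µM MG132 for full effect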
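TMD8 human ABC-DLBCL cells with doxycycline-inducible IκBα–green luciferase fusion and unfused red luciferase, in 0.5% FBS medium; compounds up to 46 uM, 4 h at 37C. Green/red luminescence ratio, filter-overlap corrected, fitted to concentration-response curves.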
SW480 rerep: DNA re-replication induction in SW480 cells | SW480 DNA re-replication, Hoechst DNA content imaging, 48 h | Potency, µM (doses to about 46.1 µM), for the others: at the highest dose re-replication activation, actives largely listed as activators | 340,000 tested, 1.8% active; further: potency means the concentration at half of the fitted maximal effect; % of control where 0% means no effect; nearly all actives have a fitted effect of over 55% in size
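Cells (250 per well) received 23 nL compound or DMSO by pin tool and were kept 48 hr at 37 C, 5% CO2. Nuclei were then stained with Hoechst for 40 min and scanned for DNA content.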
* marks the source's active call; other numbers are inactive results; [ ] = dose if it differs, or a comment. Sampled rows, rich in hits. Any-hit rate of the full collection: about 19%. Unless noted, the call rests on the fitted dose curve; in most records, active means well fitted curve in the direction sought with a large enough effect; inconclusive means small, poorly fitted or top-dose-only effect, or another doubt; inactive means no such curve, though single readings can be large; an effect the other way counts as inactive or inconclusive.

How did Cc1nn(Cc2ccccc2)c(C)c1C(=O)OCC(=O)NCc1ccco1 do in these assays?
IL1B secr inh: -19.2; MCF10A rerep: -1.9%; TDP1 cell noCPT: -0.6%; DT40 TDP1 CPT: 0.9%; Chronic BCR inh: -26.1%; SW480 rerep: -0.6%

Results for CC12CC1(C)C(=O)N(c1cc(Cl)cc(Cl)c1)C2=O (configuration not stated) ?
IL1B secr inh: -7.3; MCF10A rerep: -0.7%; TDP1 cell noCPT: 10.7%; DT40 TDP1 CPT: -17.8%; SW480 rerep: 15.0%

What do the screens show for `COC(=O)C1=C(c2ccccc2)C[C@@H]2CC[C@H]1N2C(=O)N1CCC(C)CC1`?
IL1B secr inh: -7.2; MCF10A rerep: -7.6%; TDP1 cell noCPT: 14.6µM*; DT40 TDP1 CPT: inconclusive; SW480 rerep: -5.7%

What do the screens show for `C[C@]1(O)CCC2C3CC[C@H]4C[C@@H](OC(=O)CNC(=O)CN)CC[C@]4(C)C3CC[C@@]21C` (some centres not stated)?
IL1B secr inh: 38.8; MCF10A rerep: -3.9%; TDP1 cell noCPT: inconclusive; DT40 TDP1 CPT: inconclusive; Chronic BCR inh: -5.3%; SW480 rerep: inconclusive

How did Cc1nc2ccccc2c(=O)n1-c1ccccc1[N+](=O)[O-] do in these assays?
IL1B secr inh: -10.7; MCF10A rerep: -2.7%; TDP1 cell noCPT: -16.4%; DT40 TDP1 CPT: 0.6%; Chronic BCR inh: -5.8%; SW480 rerep: -4.3%

What do the screens show for `CNC1C2CN3CCC(O2)C13` (configuration not stated)?
TDP1 cell noCPT: -3.4%; DT40 TDP1 CPT: 1.7%

Results for O=[N+]([O-])c1ccc(Cl)c([N+](=O)[O-])c1 ?
IL1B secr inh: -110.1*; MCF10A rerep: inconclusive; TDP1 cell noCPT: 4.61µM*; DT40 TDP1 CPT: 3.66µM*; Chronic BCR inh: inconclusive; SW480 rerep: inconclusive

How did O=C(OC1CC2CCC(N2)C1C(=O)O)c1ccccc1 (configuration not stated) do in these assays?
IL1B secr inh: 13.6; MCF10A rerep: inconclusive; TDP1 cell noCPT: 2.2%; DT40 TDP1 CPT: 20.3%; Chronic BCR inh: 0.3%; SW480 rerep: -38.8%

Results for CC(C)CNC(=O)c1c(N)n(Cc2ccco2)c2nc3ccccc3nc12 ?
IL1B secr inh: -72.8*; MCF10A rerep: 6.51µM*; TDP1 cell noCPT: inconclusive; DT40 TDP1 CPT: inconclusive; Chronic BCR inh: inconclusive; SW480 rerep: 20.6µM*

Results for COc1ccc(O)c(CN2CCCC(C(=O)c3ccccc3SC)C2)c1 (configuration not stated) ?
IL1B secr inh: -22.6; MCF10A rerep: 9.7%; TDP1 cell noCPT: 14.6µM*; DT40 TDP1 CPT: inconclusive; Chronic BCR inh: -1.5%; SW480 rerep: 1.1%

Results for COC(=O)C1=C(c2cccc(OC)c2OC)C[C@@H]2CC[C@H]1N2C(=O)N1CCC(C)CC1 ?
IL1B secr inh: 33.5; MCF10A rerep: 0.9%; TDP1 cell noCPT: 13µM*; DT40 TDP1 CPT: inconclusive; SW480 rerep: -2.3%

How did Cc1c(C(=O)Nc2ccc(Br)cc2F)oc2ccc(S(=O)(=O)N3CCCCC3)cc12 do in these assays?
TDP1 cell noCPT: inconclusive; DT40 TDP1 CPT: inconclusive; Chronic BCR inh: -1.9%

What do the screens show for `CCN1CCN(Cc2cc(Br)cc(Br)c2O)CC1`?
IL1B secr inh: -20.7; MCF10A rerep: inconclusive; TDP1 cell noCPT: 16.4µM*; DT40 TDP1 CPT: inconclusive; Chronic BCR inh: 9.8%; SW480 rerep: -3.2%

What do the screens show for `CC[N+](CC)(CC)CCOC(=O)C(C1CCCC1)C1CCCC1`?
TDP1 cell noCPT: 10.6µM*; DT40 TDP1 CPT: inconclusive

How did Cc1ccccc1OCC(=O)Nc1ccccc1C(=O)OCc1cc(=O)n2nc(C3CC3)sc2n1 do in these assays?
TDP1 cell noCPT: 1.64µM*; DT40 TDP1 CPT: 1.64µM*

How did Oc1ccc(C2NCc3ccccc3-n3cccc32)cc1Cl (configuration not stated) do in these assays?
IL1B secr inh: -13.2; MCF10A rerep: inconclusive; TDP1 cell noCPT: inconclusive; DT40 TDP1 CPT: inconclusive; Chronic BCR inh: inconclusive; SW480 rerep: 2.6%

How did CC1=Nc2ccccc2/C1=C/c1c(O)[nH]c(=O)[nH]c1=O do in these assays?
IL1B secr inh: 0.0; MCF10A rerep: 7.1%; TDP1 cell noCPT: 7.1%; DT40 TDP1 CPT: -18.6%; Chronic BCR inh: -1.5%; SW480 rerep: -1.3%

What do the screens show for `Cc1cscn1`?
IL1B secr inh: 27.6; MCF10A rerep: -4.9%; TDP1 cell noCPT: inconclusive; DT40 TDP1 CPT: -20.6%; Chronic BCR inh: -1.8%; SW480 rerep: -1.3%

What do the screens show for `COc1cccc(OC)c1CN1CCCC(C(=O)c2cccc(Cl)c2)C1` (configuration not stated)?
IL1B secr inh: inconclusive; MCF10A rerep: 17.4%; TDP1 cell noCPT: inconclusive; DT40 TDP1 CPT: 18.4µM*; Chronic BCR inh: -1.7%; SW480 rerep: -7.5%

Results for C/C=C(/C)C(=O)O[C@H]1C(C)=C2[C@H]([C@@H]1OC(=O)CCCCCCC)[C@@](C)(OC(C)=O)C[C@H](OC(=O)CCC)[C@@]1(O)[C@H]2OC(=O)[C@@]1(C)O ?
TDP1 cell noCPT: -8.2%[21.1 µM]; DT40 TDP1 CPT: inconclusive

How did CC(C)(C)NCC(O)c1cc(Cl)c(N)c(C(F)(F)F)c1 (configuration not stated) do in these assays?
MCF10A rerep: -3.8%; TDP1 cell noCPT: -16.4%; DT40 TDP1 CPT: 14.4%; SW480 rerep: 1.6%

Results for Cn1c(=O)oc2cc(S(=O)(=O)N3CCCC(C(=O)Nc4ccccn4)C3)ccc21 (configuration not stated) ?
IL1B secr inh: 0.8; MCF10A rerep: inconclusive; TDP1 cell noCPT: -13.1%; DT40 TDP1 CPT: inconclusive; Chronic BCR inh: -0.9%; SW480 rerep: 2.0%

How did COc1ccc(Cn2c(N)c(C(=O)NCc3ccco3)c3nc4ccccc4nc32)cc1OC do in these assays?
IL1B secr inh: inconclusive; MCF10A rerep: inconclusive; TDP1 cell noCPT: 6.51µM*; DT40 TDP1 CPT: 6.51µM*; Chronic BCR inh: inconclusive; SW480 rerep: 0.517µM*

Results for CCc1cc(=O)oc2c(C)c(OCC(=O)N3CCC[C@@H]3C(=O)O)ccc12 ?
IL1B secr inh: 12.8; MCF10A rerep: -11.0%; TDP1 cell noCPT: -3.3%; DT40 TDP1 CPT: 5.7%; Chronic BCR inh: 1.2%; SW480 rerep: -0.8%

What do the screens show for `C[C@H](CO)N1C[C@H](C)[C@@H](CN(C)Cc2ccccc2)Oc2c(NC(=O)c3ccncc3)cccc2C1=O`?
IL1B secr inh: 19.8; MCF10A rerep: -1.0%; TDP1 cell noCPT: 23.1µM*; DT40 TDP1 CPT: inconclusive; Chronic BCR inh: -3.4%; SW480 rerep: 15.7%

Results for OCCNc1c2c(nc3ccccc13)CCCC2 ?
IL1B secr inh: -28.3; MCF10A rerep: -6.1%; TDP1 cell noCPT: -32.1%; DT40 TDP1 CPT: -8.2%; Chronic BCR inh: 0.8%; SW480 rerep: -2.8%
